From article PMC4552634, “A New Set of Chemical Starting Points with Plasmodium falciparum Transmission-Blocking Potential for Antimalarial Drug Discovery” (PLoS ONE, 2015)
Out of some 13,000 compounds screened, about 3,200 (25%) showed an effect of 50% or more. Some of the results follow.

What follows are compounds tested on P. falciparum stage V gametocytes. Conditions: 48 h, 5 µM; inhibitor.
Design: BacTiter-Glo ATP luminescence viability of purified stage V gametocytes in 384-well plates, per cent inhibition versus DMSO

Row | Compound | % Inhibition
1 | Nc1cc2c(C3CCN(CC4CCN(C(=O)/C=C/c5ccc(Cl)c(Cl)c5)CC4)CC3)c[nH]c2cn1 [TCMDC-140133] | 101.5%
2 | COc1ccc(Cc2cnc3nc(N)nc(N)c3c2C)cc1 [TCMDC-137704] | 42.37%
3 | COc1ccc2nccc([C@@H](O)CN3CCC(NCc4cc5cccc6c5n(c4=O)CCC6)CC3)c2c1 [TCMDC-140735] | -18.38%
4 | CNCc1ccc(CN(C)c2nc(N)c3cc(OC)c(OC)cc3n2)cc1 [TCMDC-131896] | 48.14%
5 | Cc1ncc([N+](=O)[O-])n1CCOC(=O)NC(NCC1COc2ccccc2O1)C(Cl)(Cl)Cl (centres unmarked) [TCMDC-125611] | 93.51%
6 | COC(=O)c1ccc(CN2CCC(N(Cc3cccc(Oc4ccccc4)c3)S(=O)(=O)c3ccc(NC(C)=O)cc3)CC2)cc1 [TCMDC-139500] | -7.518%
7 | CC(Cl)=CCc1c(C)[nH]c2c(ccc3ccccc32)c1=O [TCMDC-124085] | 30.93%
8 | CCN(CCCNc1nc(=S)[nH]c2cc(OC)c(OC)cc12)c1ccccc1 [TCMDC-124446] | 83.33%
9 | CCNc1cc(C(=O)N[C@@H](Cc2ccc(F)c(F)c2)[C@H](O)CNCc2cccc(OC)c2)cc(N2CCCCS2(=O)=O)c1 [TCMDC-135059] | -18.05%
10 | Cc1ccccc1CNc1noc(-c2sccc2Br)n1 [TCMDC-134183] | -16.29%
11 | OC(CNCCCCCCNCC(O)c1ccc(Cl)c(Cl)c1)c1ccc(Cl)c(Cl)c1 (centres unmarked) [TCMDC-141987] | 99.2%
12 | CCCCCCN1CCCN(Cc2ccc(C(=O)Nc3ccc(C(C)C)cc3)cc2)CC1 [TCMDC-136423] | 90.22%
13 | Cc1ccc(C)c2sc(N(CCCn3ccnc3)C(=O)c3ccco3)nc12 [TCMDC-124924] | 13.91%
14 | COc1ccc(Nc2nc(N/N=C/c3ccc(O)cc3)nc(Nc3ccc([N+](=O)[O-])cc3)n2)cc1 [TCMDC-124127] | -40.32%
15 | Cc1ccc(NC(=O)c2ccc(-c3cc4cc(Cl)c(Cl)cc4[nH]3)cc2)cc1OCCN1CCCC1 [TCMDC-141289] | 43.64%
16 | Nc1cccc(C=CC(=O)Nc2ccnc3ccccc23)c1 [TCMDC-139290] | 5.125%
17 | OCC(c1ccccc1)n1c(COc2ccc(Cl)cc2)nc2c(OCCCN3CCCCC3)cccc21 (centres unmarked) [TCMDC-138596] | 103.2%
18 | CN1CCN(CC(=O)Nc2ccc(-c3ccc(-c4nc5cc(C(F)(F)F)ccc5[nH]4)s3)cc2)CC1 [TCMDC-136976] | 14.59%
19 | COc1ccc2nccc(NC(=O)OC3CCC(NCc4ccc5c(n4)NC(=O)CS5)CC3)c2c1 (centres unmarked) [TCMDC-141555] | -20.26%
20 | Cc1ccc(-c2cc(C(=O)Nc3ccc(S(=O)(=O)N4CCCC(C)C4)cc3)[nH]n2)c(O)c1 (centres unmarked) [TCMDC-125183] | -50.15%
21 | CCn1c(SCC(=O)Nc2cc(C(F)(F)F)ccc2Cl)nc2ccccc2c1=O [TCMDC-125426] | 3.057%
22 | CNCCNCc1ccc(-c2ccc(-c3nc4ccc(F)cc4[nH]3)s2)cc1 [TCMDC-132829] | 87.07%

Row | Compound | % Inhibition
23 | NC(=O)c1ccc(C(=O)Nc2cccc(-c3cccc(-c4nc5ccc(C(F)(F)F)cc5[nH]4)c3)c2)cc1 [TCMDC-132191] | 5.838%
24 | N#CCCN1CCN(Cc2ccc(-c3ccc(-c4nc5ccc(F)cc5[nH]4)s3)cc2)CC1 [TCMDC-133861] | -54.51%
25 | CN(C)CCN(C)Cc1ccc(-c2cccc(NC(=O)c3cccc(C#N)c3)c2)cc1 [TCMDC-132651] | -77.89%
26 | Cc1cc(N(C)C2CCN(C)C2)nc(Nc2ccc(Cl)cc2)n1 (centres unmarked) [TCMDC-137010] | 65.31%
27 | CC(=O)Oc1c(Br)c(C)nc(C)c1-c1ccc(Oc2ccc(OC(F)(F)F)cc2)cc1 [TCMDC-137383] | 72.41%
28 | CC(=O)Nc1ccc(CN2CCC(NC(=O)c3ccc(-c4cccc(C(F)(F)F)c4)s3)CC2)cc1 [TCMDC-134332] | 3.235%
29 | COc1ccc(C=CC(=O)NC2CCC(CN3CCC(c4c[nH]c5ccccc45)CC3)CC2)cc1OC (stereo not drawn) [TCMDC-139932] | 100.6%
30 | O=C(Nc1cccc(-c2cccc(-c3nc4ccccc4[nH]3)c2)c1)Nc1ccc(Cl)c(Cl)c1 [TCMDC-133276] | -27.25%
31 | FC(F)(F)c1ccc2[nH]c(-c3cccc(-c4cccc(CNCc5cnn(-c6ccccc6)n5)c4)c3)nc2c1.O=C(O)C(F)(F)F [TCMDC-132966] | -44.07%
32 | O=C(Nc1cccc(-c2nn3ncccc3c2-c2ccnc(Nc3cccnc3)n2)c1)c1c(F)cccc1F [TCMDC-135635] | 0.1379%
33 | CCOC(=O)c1c(-c2ccccc2)[nH]c2c(sc3ccccc32)c1=O [TCMDC-131540] | 7.736%
34 | Nc1nc(Nc2cccc(Cl)c2)ncc1C(=O)NCc1ccncc1 [TCMDC-135688] | 0.6434%
35 | CCc1nonc1NC(=O)c1oc2c(C)c(C)ccc2c1C [TCMDC-123827] | 4.304%
36 | CCCCCCN1CCN(Cc2cccc(NC(=O)c3cccc(OCC)c3)c2)CC1 [TCMDC-134614] | -30.42%
37 | Oc1ccc(Cc2ccccc2)cc1CNC1CCCCC1 [TCMDC-137598] | 6.281%
38 | CCCc1cc(=O)[nH]c(-n2nc(C)cc2NC(=O)c2cc3ccccc3o2)n1 [TCMDC-124939] | 13.85%
39 | Cc1cc(O)c(CN2CCN(Cc3cccs3)CC2)cc1C(C)C [TCMDC-124883] | -57.78%
40 | O=C(/C=C/c1ccc(Cl)c(Cl)c1)NCCCCCN1CCC(NC(=O)Nc2cccc(Cl)c2Cl)CC1 [TCMDC-135725] | -48.39%
41 | O=c1c2ccccc2nc(/C=C/c2ccc([N+](=O)[O-])cc2)n1-c1ccccn1 [TCMDC-125664] | 33.94%
42 | CCOC(=O)N1CCN(CCCCNc2c3ccc(Cl)cc3nc3ccc(OC)cc23)CC1.Cl [TCMDC-137579] | 70.35%
43 | COc1ccc(C(C(=O)NC2CCN(C[C@H](O)c3ccnc4ccc(OC)cc34)CC2)N2CCN(Cc3ccccc3)CC2)cc1 (stereo partly drawn) [TCMDC-140987] | -16.46%
44 | Cc1cccc2nc(-c3ccc(-c4cccc(C(=O)N5CCCCC5C(C)O)c4)s3)[nH]c12 (stereo not drawn) [TCMDC-132331] | 10.35%
